Sampled rows, rich in hits. Any-hit rate of the full collection: about 1.5%.
MEX-5 binding – C. elegans MEX-5 TCR-2 RNA binding activity | activity score (negative = inhibition of binding), % at 10 µM | hit rate 0.38% among 300,000 | AID 1832 | MEX-5/FITC-TCR2 RNA binding, fluorescence polarization; active compounds read low | Q9XUB2;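 active = inhibition past about -25% in most replicates, and total fluorescence under double the plate's negative control median, limit read from the data; inconclusive = replicates evenly split on the limit, or fluorescence at least double controls; inactive = too little inhibition in most replicates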;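 note: 0% = DMSO and -100% = 5 µM competing unlabeled TCR2 RNA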
GLD-1 RNA inh – GLD-1-TGE RNA interaction inhibition (C. elegans) | Q17339 | purified GLD-1 + fluorescein TGE RNA, fluorescence polarization | inhibition, % at 5.96 µM | hit rate 0.44% among 320,000;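 active = percent inhibition above a per-plate cutoff, the plate mean of test compounds plus 3 SD, cut at about 30% in these data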;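 note: 0% = DMSO wells with GLD-1 and probe and 100% = wells lacking GLD-1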
MCL1-BIM inh – inhibitors of human MCL1 binding to BIM-BH3 peptide. GST-MCL1 / FITC-Bim-BH3 fluorescence polarization. hit rate 0.68% among 320,000. inhibition, % at 10.9 µM. Q07820;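 active = inhibition above the mean inhibition of all tested compounds plus 3 SD, set per campaign, cut at about 40% in these data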;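 note: 0% = DMSO wells and 100% = unlabeled Bim-BH3 peptide control; higher means more loss of mP so more displacement of Bim peptide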
EBV gp42 inh – inhibitors of Epstein-Barr virus glycoprotein 42. Q1HVG2. Fluorescence polarization binding assay, mP read-out. inhibition, % (tested at 21.74 µM). hit rate 0.42% among 220,000; in the data active = inhibition above about 50%
Target sequence (Q1HVG2 whole entry, looked up): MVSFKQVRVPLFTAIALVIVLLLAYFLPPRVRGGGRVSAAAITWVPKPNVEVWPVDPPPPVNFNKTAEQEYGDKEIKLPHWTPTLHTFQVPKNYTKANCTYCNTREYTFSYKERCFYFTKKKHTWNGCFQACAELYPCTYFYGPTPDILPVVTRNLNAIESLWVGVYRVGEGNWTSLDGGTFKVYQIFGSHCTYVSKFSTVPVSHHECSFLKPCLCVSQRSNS
BCLXL inh – Bcl-xL (human) inhibition; GST-Bcl-xL / FITC-Bim BH3 peptide fluorescence polarization; inhibition, % at 10.9 µM; hit rate 0.7% among 320,000; AID 2129;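 active = inhibition above the mean of all tested compounds plus 3 SD, cutoff set per campaign, cut at about 30% in these data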;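 note: 0% = DMSO wells and 100% = unlabeled Bim-BH3 peptide competitor; inhibitors lower millipolarization by displacing the labeled peptide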
Target sequence (Q07817 whole entry, looked up): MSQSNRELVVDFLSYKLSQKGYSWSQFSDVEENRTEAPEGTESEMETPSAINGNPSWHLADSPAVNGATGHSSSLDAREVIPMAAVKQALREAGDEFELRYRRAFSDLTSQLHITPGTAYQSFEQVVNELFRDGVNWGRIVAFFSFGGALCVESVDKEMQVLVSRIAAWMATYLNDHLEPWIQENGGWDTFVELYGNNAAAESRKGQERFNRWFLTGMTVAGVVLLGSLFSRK
eLon inh – inhibitors of E. coli Lon protease. P0A9M0. purified E. coli Lon protease, fluorescence polarization. inhibition, % at 7.94 µM. hit rate 0.42% among 360,000; in the data active = inhibition above about 13%, passing the limit was not always enough;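 note: 0% = enzyme with probe and DMSO and 100% = no enzyme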
Bcl-xL conf – counter-screen for MCL1 inhibitors: confirmation of human Bcl-xL inhibitors. hit rate 54% among 1,700. shares compounds with MCL1-BIM inh. inhibition, % at 10.9 µM. GST-Bcl-xL / FITC-Bim BH3 peptide FP binding. AID 2166;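 active = inhibition above a cutoff equal to the mean inhibition of all tested compounds plus 3 SD, cut at about 30% in these data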;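 note: 0% = DMSO wells and 100% = unlabeled Bim BH3 control peptide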
MCL1 inh confirm – MCL1-BIM-BH3 interaction inhibition, confirmation; GST-MCL1 / FITC-Bim-BH3 fluorescence polarization; inhibition, % at 10.9 µM; shares compounds with MCL1-BIM inh; hit rate 61% among 1,700;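 active = inhibition above the average of all tested compounds plus 3 SD, cut at about 40% in these data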;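 note: 0% = DMSO wells and 100% = unlabeled Bim-BH3 control peptide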
GLD-1 TGE cf – GLD-1 TGE RNA interaction inhibition, confirmation; inhibition, % at 5.96 µM; hit rate 10% among 550; AID 2459; GLD-1/FL-TGE RNA fluorescence polarization, biochemical; shares compounds with GLD-1 RNA inh;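 active = average inhibition across triplicates above the hit cutoff set in the primary screen, cut at about 32% in these data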;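 note: 0% = GLD-1 with RNA probe and DMSO and 100% = wells lacking GLD-1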
An asterisk follows results filed as active; ? = inconclusive; nt = no result shown; + = active, no number.

SMILES	MEX-5 binding	GLD-1 RNA inh	MCL1-BIM inh	EBV gp42 inh	BCLXL inh	eLon inh	Bcl-xL conf	MCL1 inh confirm	GLD-1 TGE cf
Cc1ccc(C(=O)NNC(=O)c2ccc(NS(=O)(=O)c3cccs3)cc2)o1	nt	45.8*	+	nt	60.8*	-0.4	-1.0	-3.2	-5.3
COc1ccc(NC(=O)c2ccc(-c3ccc(C(C)=O)cc3)o2)cn1	nt	56.6*	59.7*	nt	68.8*	0.7	55.3*	65.2*	44.9*
CC1(C)CC(=O)C2=C(C1)Nc1ccccc1S2	?	48.7*	58.8*	37.9	56.1*	40.4	56.0*	62.3*	18.9
COc1ccc(C(=O)Nc2ccc(S(=O)(=O)Nc3nccc(C)n3)cc2)cc1	0.2	-3.5	10.4	nt	10.9	-6.9	nt	nt	nt
O=C1C=C(Nc2cccc3cccnc23)c2ccccc2C1=O	-31.2*	33.9*	58.7*	nt	54.9*	8.5	45.5*	46.2*	-4.3
Nc1cccc2c1C(=O)N(c1ccccc1)C2=O	-25.8*	70.5*	80.1*	nt	69.0*	14.4	64.6*	78.8*	67.2*
Cc1ccc2nc(SCC3CCCCO3)[nH]c2c1 (configuration not stated)	2.8	-0.4	8.5	-26.6	3.1	-0.3	nt	nt	nt
CCOc1cc(CNCCO)cc(Br)c1OCc1cccs1	-1.2	-1.7	1.3	5.5	-2.3	-3.1	nt	nt	nt
Nc1c(O)ccc2c1C(=O)c1ccccc1C2=O	-39.4*	72.4*	105.1*	145.7*	105.4*	nt	111.3*	127.2*	53.4*
O=C(Nc1ccccc1Cl)c1cc(C2CCCN(C(=O)OCCF)C2)on1 (configuration not stated)	nt	nt	nt	nt	nt	-5.7	nt	nt	nt
CCNC(=O)/C(C#N)=C/c1c(N(Cc2ccccc2)Cc2ccccc2)nc2ccccn2c1=O	3.2	-5.2	-3.9	-20.5	-1.7	-0.7	nt	nt	nt
Cc1ccc(C(=O)NCc2ccc(F)cc2)cc1NC1=NC2CS(=O)(=O)CC2S1 (configuration not stated)	0.6	-0.1	3.0	nt	1.5	-2.8	nt	nt	nt
Cc1ccc(-n2c(C)nc3c(cnn3-c3ccc(C)c(C)c3)c2=O)cc1C	-0.8	75.4*	78.9*	-10.4	75.6*	4.2	13.9	6.7	-0.1
Cc1ccc(OCC(=O)OCC(=O)N2c3ccccc3CC2C)cc1C (configuration not stated)	nt	5.8	9.5	nt	7.4	-2.9	nt	nt	nt
COc1ccc(N2CCCC2)c(NC(=O)c2ccc(Br)o2)c1	-5.9	38.0*	55.8*	nt	48.3*	1.0	21.7	16.4	41.1*
Nc1ccn([C@@H]2O[C@H](CNCc3cnc(N4CCOCC4)nc3)[C@@H](O)[C@H]2O)c(=O)n1	nt	nt	nt	nt	nt	0.8	nt	nt	nt
CCOC(=O)c1ccc(NC(=O)CN(c2ccc(C)cc2)S(=O)(=O)c2c(C)n[nH]c2C)cc1	1.7	74.3*	105.7*	16.4	92.2*	1.5	6.2	7.7	-0.1
O=C(COC(=O)/C=C/c1cccc(Cl)c1)Nc1c(F)cccc1F	nt	3.1	nt	nt	nt	-7.3	nt	nt	nt
O=C(N/N=C/c1cccc([N+](=O)[O-])c1)c1nc2ccccc2c(=O)[nH]1	1.6	7.3	-0.8	-11.2	3.5	3.0	nt	nt	nt
O=C(O)CCNc1cc(N2CCN(C(=O)c3ccco3)CC2)c2noc3c2c1C(=O)c1ccccc1-3	?	37.5*	92.8*	nt	78.1*	25.4	59.4*	-111.1	-216.1
Cc1ccc(OCC(=O)NCCCNC(=O)c2ccco2)cc1	-1.8	1.3	4.8	nt	0.8	-2.7	nt	nt	nt
CCOC(=O)CC(=O)CSc1nc(-c2cccnc2)cc(C)c1C#N	-0.8	35.7*	61.6*	8.2	61.2*	-11.3	8.4	-1.0	3.1
CC[N+]1(C)CCC(O)(/C=C/c2ccccc2)C(C(=O)/C=C/c2ccccc2)C1 (configuration not stated)	nt	nt	nt	nt	nt	5.4	nt	nt	nt
CNC(=O)COC(=O)c1cc(-c2ccco2)nc2ccccc12	-3.6	57.1*	121.2*	31.1	95.9*	6.5	37.9*	75.5*	-3.0

Screens deposited in PubChem by several laboratories.
